B-score data for 20 compounds are collected here from PubChem BioAssay AID2642 (Johns Hopkins Ion Channel Center, 2010).

Hit rate of the full screen: of about 310,000 compounds, about 3,900 (1.3%) were called active.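 How the source made its calls: active means compounds whose thallium flux B-score, printed positive for inhibition, exceeds three library SD while starting fluorescence stays within three; inactive means the rest.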 The sample as a whole holds a higher share of actives than the screen did.

For the assay, the target named is Potassium voltage-gated channel subfamily KQT member 1 (Homo sapiens) (UniProt P51787). The assay is described as follows: inhibitors of human KCNQ1 channel, primary screen, cell-based, thallium flux, high-throughput (AID 2642).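 Further: channel opened by potassium depolarization with thallium stimulus after 20 min compound exposure.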 The following applies: CHO-K1 KCNQ1, FluxOR thallium flux fluorescence, at 10 µM; hits give high values.
Potassium voltage-gated channel subfamily KQT member 1 (Homo sapiens), sequence (P51787 whole entry, looked up): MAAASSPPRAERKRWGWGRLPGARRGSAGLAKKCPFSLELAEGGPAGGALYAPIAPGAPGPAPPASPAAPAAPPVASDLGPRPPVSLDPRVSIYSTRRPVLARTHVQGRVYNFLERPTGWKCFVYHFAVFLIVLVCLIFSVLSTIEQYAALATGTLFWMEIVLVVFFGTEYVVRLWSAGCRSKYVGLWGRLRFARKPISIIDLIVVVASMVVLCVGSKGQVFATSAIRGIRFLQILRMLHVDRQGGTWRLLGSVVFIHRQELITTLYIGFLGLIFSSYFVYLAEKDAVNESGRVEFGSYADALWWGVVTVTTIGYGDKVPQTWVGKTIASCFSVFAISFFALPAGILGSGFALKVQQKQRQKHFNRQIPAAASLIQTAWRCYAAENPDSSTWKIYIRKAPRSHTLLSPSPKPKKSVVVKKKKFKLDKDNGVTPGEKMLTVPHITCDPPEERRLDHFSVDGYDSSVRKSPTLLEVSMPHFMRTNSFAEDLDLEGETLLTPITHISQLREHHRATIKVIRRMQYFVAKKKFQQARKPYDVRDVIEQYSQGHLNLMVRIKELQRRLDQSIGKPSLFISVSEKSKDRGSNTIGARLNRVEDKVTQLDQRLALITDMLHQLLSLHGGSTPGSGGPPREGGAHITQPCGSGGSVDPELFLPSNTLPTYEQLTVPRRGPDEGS
For the compound `CCOc1cccc(=NC2CCCCC2)c2c(C)[nH]c(C)c12`, the B-score was 7 (active).

For the compound `CC1=CC(=Cc2sc3ccccc3[n+]2C)C=C(C)O1`, the B-score result is “inactive”.

In the case of `O=C(N/N=C/c1c(O)n(C2CC2)c(=S)[nH]c1=O)c1ccccc1Cl`, the B-score entry was “inactive”.

As for `C/C=C/CC1(CC)C(=O)NC(=S)NC1=O`, the B-score entry was “inactive”.

For `CC(C)(C)c1ccc(CN2C(=O)CN=C(c3ccccc3)c3ccccc32)cc1`, the B-score was 6 (active).

As for `Clc1ccc2nc3c(c(-c4ccccc4)c2c1)CNCC3`, the B-score result was “inactive”.

Consider `O=C1CC(=O)N(Cc2ccccc2)C(=O)N1CCCCCCN1C(=O)CC(=O)N(Cc2ccccc2)C1=O`, for which the B-score entry is “inactive”.

`Cc1ccc(-c2nc3ccccc3c(=O)n2-c2ccc(Br)cn2)cc1`: the B-score entry is “inactive”.

As for `CCCCCCCCCCCCn1ccc(=N)cc1`, the B-score is 13 (active).

Consider `CN(C)S(=O)(=O)c1cc(C(=O)N2CCC(C(=O)O)(c3ccccc3)CC2)ccc1Cl`, for which the B-score entry was “inactive”.

For `CCN1C(=O)C(=Cc2c(C)n(CC(=O)NCC3CCCO3)c3ccccc23)C(=O)N(CC)C1=S` (stereo not given), the B-score result was “inactive”.

As to `COC(=O)C1=C(c2ccccc2)C[C@@H]2CC[C@H]1N2C(=O)N1CCCCC1`, the B-score result was “inactive”.

As to `CCOc1ccc(-c2cc(C)[n+](CCN(CC)CC)c(-c3ccc(OCC)cc3)c2)cc1`, the B-score is 7 (active).

For the compound `COc1ccccc1N1CCN(C(CNC(=O)Oc2ccccc2)c2cccnc2)CC1` (stereo not given), the B-score result is “inactive”.

For `C=Cn1ccnc1P(=S)(c1cc(N(CC)CC)ns1)c1nccn1C=C`, the B-score result was “inactive”.

Regarding `CN(C)c1nc(N(C)C)nc(N(C#N)CCCl)n1`, the B-score entry is “inactive”.

Consider `C/C(=N/O)c1ccc2ccc3ccccc3c2c1`, for which the B-score result is “inactive”.

On to `CSC1=NP(=S)(SC)N(C)c2nc3n(c21)CCC3` (stereo not given), for which the B-score entry was “inactive”.

For `O=C(Nc1cccc2ccccc12)N1CCC2(CC1)OCCO2`, the B-score result was “inactive”.

As for `O=c1[nH]c(=O)n(-c2ccc(F)cc2)c(O)c1C=NCCN1CCCCC1`, the B-score entry was “inactive”.
